Results reported in PubChem BioAssay AID449739 (Vanderbilt High Throughput Screening Facility, 2010).
The whole screen tested about 100,000 compounds, of which about 4,200 (4.2%) were called active.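 The calls were made as follows: active = single-dose well whose peak fluorescence ratio is a statistical outlier from its plate by either plate-standardised score or position-corrected B-score; inactive = the rest.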 The full list was thinned out, with actives kept by preference.

target: Voltage-dependent T-type calcium channel subunit alpha-1H (Homo sapiens) (UniProt O95180); experiment: Cav3.2 calcium influx blockers – cell-based, Fluo-4 calcium fluorescence, FDSS, MLSMR library, primary screen (AID 449739); settings: Cav3.2-expressing cells, at 10 µM, active compounds read low
Sequence (O95180 whole entry, looked up): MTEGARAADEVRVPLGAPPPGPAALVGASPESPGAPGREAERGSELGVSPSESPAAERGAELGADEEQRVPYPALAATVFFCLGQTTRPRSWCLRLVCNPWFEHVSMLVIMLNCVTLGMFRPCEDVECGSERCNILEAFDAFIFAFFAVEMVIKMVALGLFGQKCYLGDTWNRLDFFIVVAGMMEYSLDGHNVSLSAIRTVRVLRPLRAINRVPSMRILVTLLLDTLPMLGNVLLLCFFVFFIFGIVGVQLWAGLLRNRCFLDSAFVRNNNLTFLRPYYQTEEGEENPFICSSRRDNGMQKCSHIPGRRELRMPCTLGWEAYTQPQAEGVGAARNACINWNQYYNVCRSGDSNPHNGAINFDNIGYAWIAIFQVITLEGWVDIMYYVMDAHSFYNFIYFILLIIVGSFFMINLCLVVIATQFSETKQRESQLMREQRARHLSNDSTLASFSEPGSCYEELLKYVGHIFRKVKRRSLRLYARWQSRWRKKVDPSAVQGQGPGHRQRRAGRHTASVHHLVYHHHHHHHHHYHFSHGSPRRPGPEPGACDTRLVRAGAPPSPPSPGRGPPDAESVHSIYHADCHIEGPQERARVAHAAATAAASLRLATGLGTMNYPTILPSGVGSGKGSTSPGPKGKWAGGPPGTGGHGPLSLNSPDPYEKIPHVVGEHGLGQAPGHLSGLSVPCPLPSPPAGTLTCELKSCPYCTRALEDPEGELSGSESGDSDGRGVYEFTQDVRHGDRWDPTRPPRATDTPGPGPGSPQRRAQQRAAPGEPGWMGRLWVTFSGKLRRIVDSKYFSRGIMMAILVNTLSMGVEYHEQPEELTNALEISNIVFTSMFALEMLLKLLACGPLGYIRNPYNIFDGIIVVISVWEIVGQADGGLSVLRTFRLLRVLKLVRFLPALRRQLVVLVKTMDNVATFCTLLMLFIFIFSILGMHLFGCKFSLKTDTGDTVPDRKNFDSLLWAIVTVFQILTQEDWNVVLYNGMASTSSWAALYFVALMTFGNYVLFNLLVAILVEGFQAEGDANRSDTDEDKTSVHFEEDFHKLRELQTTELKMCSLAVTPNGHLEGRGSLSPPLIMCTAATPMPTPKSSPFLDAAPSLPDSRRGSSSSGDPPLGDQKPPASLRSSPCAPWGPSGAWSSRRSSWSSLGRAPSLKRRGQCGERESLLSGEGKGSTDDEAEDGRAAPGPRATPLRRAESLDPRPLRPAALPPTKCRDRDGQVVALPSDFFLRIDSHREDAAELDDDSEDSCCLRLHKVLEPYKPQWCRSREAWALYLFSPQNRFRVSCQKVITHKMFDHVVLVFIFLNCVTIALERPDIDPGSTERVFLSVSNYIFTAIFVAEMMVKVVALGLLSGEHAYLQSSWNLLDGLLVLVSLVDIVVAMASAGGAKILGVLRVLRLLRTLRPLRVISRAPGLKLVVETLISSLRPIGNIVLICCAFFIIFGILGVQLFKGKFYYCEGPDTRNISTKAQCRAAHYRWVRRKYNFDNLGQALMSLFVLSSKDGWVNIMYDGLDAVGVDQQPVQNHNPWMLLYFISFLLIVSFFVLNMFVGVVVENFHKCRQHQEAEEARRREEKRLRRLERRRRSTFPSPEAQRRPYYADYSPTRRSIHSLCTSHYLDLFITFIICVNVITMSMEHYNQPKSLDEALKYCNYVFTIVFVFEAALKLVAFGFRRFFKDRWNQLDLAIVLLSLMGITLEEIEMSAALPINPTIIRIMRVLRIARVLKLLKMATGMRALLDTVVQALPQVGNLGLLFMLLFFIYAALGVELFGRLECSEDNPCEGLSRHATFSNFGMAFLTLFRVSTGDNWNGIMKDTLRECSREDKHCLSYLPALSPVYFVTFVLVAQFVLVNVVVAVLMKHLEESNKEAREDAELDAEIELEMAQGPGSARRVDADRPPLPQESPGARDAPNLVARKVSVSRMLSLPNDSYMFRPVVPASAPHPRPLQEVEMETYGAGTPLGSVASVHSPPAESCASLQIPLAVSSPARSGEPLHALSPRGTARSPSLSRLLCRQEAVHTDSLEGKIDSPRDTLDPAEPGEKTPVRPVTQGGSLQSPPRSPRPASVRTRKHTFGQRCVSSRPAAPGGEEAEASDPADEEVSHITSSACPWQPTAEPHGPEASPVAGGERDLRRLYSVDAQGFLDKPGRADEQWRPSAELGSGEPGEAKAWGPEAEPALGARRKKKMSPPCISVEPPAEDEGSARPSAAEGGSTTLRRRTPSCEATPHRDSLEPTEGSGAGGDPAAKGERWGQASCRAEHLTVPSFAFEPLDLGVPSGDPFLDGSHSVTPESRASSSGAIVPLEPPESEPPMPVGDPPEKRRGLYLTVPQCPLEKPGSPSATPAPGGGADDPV

Structure (SMILES)	B-score
CC(C)(C)n1nc(Cc2cccc3ccccc23)c(C#N)c1N	-1.32 (inactive)
Cc1cc(C)cc(OCC(=O)NNC(=O)c2cc3ccccc3oc2=O)c1	0.0296 (inactive)
CCS(=O)(=O)n1nc(-c2ccccc2)nc1SCc1ccccc1	-3.19 (active)
CNC(=S)N1N=C(c2ccccc2)CC1c1ccc(Br)cc1 (stereo not drawn)	-7.33 (active)
CCNC(=S)N1CCN(C(=O)c2ccco2)CC1	-0.0983 (inactive)
CCOC(=O)CN1C(=O)N[C@@H](c2ccc(Br)cc2)C(C(C)=O)=C1C	1.08 (inactive)
COC(C[C@@H](O)C[C@H](O)[C@H](C)OCc1ccccc1)OC	1.07 (inactive)
Cc1ccccc1N/N=C/c1ccc(N2CCOCC2)cc1	0.0508 (inactive)
CCOC(=O)/C(=C\c1ccc([N+](=O)[O-])cc1)C(=O)c1cc(C(C)=O)c(Nc2ccccc2)s1	0.717 (inactive)
COC(C/C=C/C(=O)[C@@H](C)OCc1ccccc1)OC	-1.65 (inactive)
O=C(Cn1nnc(-c2ccc(CN3CCOCC3)cc2)n1)NC1CCCCC1	-0.444 (inactive)
COc1ccc(C#Cc2c(-c3ccc(OC)cc3)oc3ccc(-c4ccc5c(c4)OCO5)cc23)cc1	-2.98 (inactive)
CC(C)C(=O)N1CCC2(CC1)Oc1ccc(F)cc1C(=O)C21CC(c2ccccc2)=NO1 (stereo not drawn)	-0.517 (inactive)
O=C(CN1CCN(c2ccc(F)cc2)CC1)Nc1cccc(C(F)(F)F)c1	-5.59 (active)
COC(C[C@@H](O)[C@H](C)[C@H](O)COCc1ccccc1)OC	0.321 (inactive)
CCCCCCCCCCCCN1[C@@H](CC(C)=O)c2cc(F)cc(F)c2S1(=O)=O	-0.475 (inactive)
Cc1nn(C)c(Oc2ccc(Cl)cc2)c1C=O	-0.0899 (inactive)
C[C@H](NC(=O)c1nc[nH]c1C(=O)N[C@@H](C)C(=O)OC(C)(C)C)C(=O)OC(C)(C)C	0.275 (inactive)
Cc1cc(C(=O)OCC(=O)NCc2ccco2)c(C)n1-c1ccccc1	-4.45 (active)
Cc1nc(-c2ccc(Cl)cc2)sc1C1(C)CC(c2ccccc2F)=NO1 (stereo not drawn)	1.15 (inactive)

Structure (SMILES)	B-score
CC1Cc2ccccc2N1C(=O)Cn1cnc2ccccc2c1=O (stereo not drawn)	0.0523 (inactive)
CC1(c2nnc(-c3ccncc3)o2)CC(c2cccnc2)=NO1 (stereo not drawn)	0.534 (inactive)
CC1Cc2ccccc2N1C(=O)CSc1nc2ccccc2o1 (stereo not drawn)	-4.15 (active)
CC(=O)c1nn(-c2cccc(Br)c2)cc1C(=O)c1cccc2ccccc12	-4.57 (active)
CC(/C=C/C1(O)C(C)CC(=O)CC1(C)C)OC1OC(CO)C(O)C(O)C1O (stereo not drawn)	0.424 (inactive)
CCOC(=O)N1CCN(C(=O)CN(c2ccc(C)c(C)c2)S(=O)(=O)c2ccccc2)CC1	-1.16 (inactive)
Cc1cccc(N2CCN(C(=O)CN(C)S(=O)(=O)c3ccc4c(c3)CCC(=O)N4)CC2)c1C	1.04 (inactive)
CCn1c(=O)cc(OCC(=O)NCCCN2CCN(c3cccc(Cl)c3)CC2)c2ccccc21	0.375 (inactive)
COCCNC(=O)Cn1cc(C(=O)c2cccs2)c2ccccc21	0.167 (inactive)
O=C(CSc1nnc(-c2ccccc2)o1)N1CCOCC1	-0.483 (inactive)
COCCNC(=O)CN(C(=O)CCC(=O)Nc1cc(C)on1)c1ccc(C)cc1C	0.162 (inactive)
CONC(=O)c1cc(OCC(F)(F)F)ccc1OCC(F)(F)F	0.627 (inactive)
COc1ccc(CNC(=O)C2(CC3CC(c4ccccc4)=NO3)CCN(C(=O)c3cccc(O)c3)CC2)cc1 (stereo not drawn)	-0.683 (inactive)
CC(C)(C)Oc1ccccc1Nc1nc(NCCO)nc(N2CCCC2)n1	0.107 (inactive)
CC1CC(C)CN(CC(=O)N2c3ccccc3CCc3ccccc32)C1 (stereo not drawn)	-3.85 (inactive)
COC(=O)CN(c1nc(C)c(Cl)c(OC)n1)S(=O)(=O)c1ccc(C)cc1	-3.54 (active)
NC(=O)[C@H]1CC2(CC(c3cccc(NC(=O)[C@H]4CCC(=O)N4)c3)=NO2)CN1C(=O)c1ccccc1C(=O)c1ccccc1 (stereo partly drawn)	-0.157 (inactive)
COc1ccc(NS(=O)(=O)c2ccc(NC(=S)NC(=O)CC(C)C)cc2)cc1	-2.74 (inactive)
CCOC(=O)c1sc2nc(SC)nc(-c3ccccc3)c2c1N	-0.0983 (inactive)
COc1cc(/C=N/NC(=O)Nc2ccccc2)ccc1OCCOc1ccccc1C	-1.44 (inactive)

Structure (SMILES)	B-score
O=C(CSCc1ccc([N+](=O)[O-])cc1)Nc1cccc(C(=O)Nc2ccccc2C(=O)O)c1	-1.32 (inactive)
COC(=O)CCCC1=CC2=CC(=O)C(C)(OC(=O)c3cccs3)C(=O)C2=CN1CC1CC1 (stereo not drawn)	1.17 (inactive)
O=C(CCn1c(=O)[nH]c2ccccc2c1=O)NCCCN1CCN(c2cccc(Cl)c2)CC1	-7.26 (active)
CCOC(=O)c1ccc(NC(=O)c2nc[nH]c2C(=O)NCc2ccccc2)cc1	-0.706 (inactive)
O=C1c2ccccc2S(=O)(=O)N1CC(O)Cn1c2ccccc2c2ccccc21 (stereo not drawn)	-5.05 (active)
O=C(CSc1nnc(-c2ccccn2)n1-c1ccccc1)Nc1ccc2c(c1)OCO2	0.144 (inactive)
COc1cccc(NC(=O)c2nn(C34CC5CC(CC(C5)C3)C4)cc2[N+](=O)[O-])c1	-4.14 (active)
COc1ccc(OC)c(NC(=O)CN2CCN(C(=O)c3ccco3)CC2)c1	1.23 (inactive)
CNC(=O)c1[nH]cnc1C(=O)N[C@@H](CC(C)C)C(=O)OCc1ccccc1	-0.016 (inactive)
O=C(Nc1ccc2c(c1)OCCO2)c1ccc(Cl)c(S(=O)(=O)N2CCCCC2)c1	-1.46 (inactive)
Cc1ccc(/C=N/NC(=O)C2=NNC(c3ccccc3)(c3ccccc3)C2)c(O)c1	-6.92 (active)
O=S(=O)(NN=C1CCCCCCC1)c1ccc(Br)cc1	-1.71 (inactive)
CCn1cc(C(=O)NCc2ccc3c(c2)OCO3)c2cc(OC)c(OC)cc2c1=O	0.417 (inactive)
C=CCn1c(-c2ccc(Cl)cc2)ccc(C#N)c1=O	-1.56 (inactive)
Fc1ccc(CSc2nnc(-c3cc4c(s3)-c3ccccc3CC4)o2)cc1	-3.39 (active)
COC/C=C/C1=CC2=CC(=O)C(C)(OC(=O)CCC(=O)OC)C(=O)C2=CO1 (stereo not drawn)	-0.853 (inactive)
O=C(CN1CCN(C2CCCCC2)CC1)Nc1ccccc1N1CCCCC1	-0.124 (inactive)
O=c1c2ccccc2c(-c2ccc(Br)cc2)nn1Cc1ccccc1	0.372 (inactive)
